# Source: PubChem BioAssay AID977627 (Broad Institute, 2014)
# Records with an inconclusive call do not appear. Active and inactive are the calls of the source. How the calls were made is not given here.
# Test: growth inhibition of wild-type RFP versus H38-humanized GFP E. coli, dose response, H38 mutant GFP vs wild-type RFP, cherry-pick (AID 977627)
# Details: E. coli H38 humanized ribosome GFP strain, fluorescence, 24 h; activity: measured here: wild-type RFP strain growth, at 50 µM, stronger effect = lower value; series mostly up to 50 µM
compound,measurement,value
O=C(COC(=O)c1cccc(O)c1)Nc1ccc(Cl)cc1C(=O)c1ccccc1,activity,-8.13%
same,outcome,inactive
